The results in this text go back to PubChem BioAssay (EPA / NIEHS).

Calls of active or inactive are those of the source. The calls were made as follows: active = hit-call score of the fitted dose curve at least 0.9, where 1 is the maximum; inactive = score below 0.9.

Holding throughout (settings): mRNA level, 48 h; actives raise or lower the signal
Read-out in assay [1]: Nuclear factor NF-kappa-B p105 subunit (Homo sapiens) (UniProt P19838)
Description: LTEA_HepaRG_NFKB1: Life Technologies and Expression Analysis (LTEA) Assay for Nuclear Factor Kappa B Subunit 1 (NFKB1) using HepaRG (AID 2283521). The essentials:
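HepaRG, 48 h exposure; 8-pt half-log series from 100 uM in 0.5% DMSO; duplicates. Readout: NFKB1 mRNA by qRT-PCR (Fluidigm arrays), housekeeping-normalized. Gain/loss fit vs DMSO baseline.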

Read-out in assay [2]: Phosphatase and tensin (PTEN), PTEN (gene 5728)
The assay can be described thus: LTEA_HepaRG_PTEN: Life Technologies and Expression Analysis (LTEA) Assay for Phosphatase and tensin (PTEN) using HepaRG (AID 2283523). The essentials:
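Differentiated human HepaRG cells, plated 48 h then switched to serum-free induction medium, were exposed in duplicate for 48 h to eight half-log concentrations up to 100 uM in 0.5% DMSO. PTEN mRNA measured by TaqMan qRT-PCR, normalized to ACTB/GAPDH/POLR2A, bidirectional fit versus DMSO.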

Read-out in assay [3]: solute carrier (SLC22A1), SLC22A1 (gene 6580)
Description: LTEA_HepaRG_SLC22A1: Life Technologies and Expression Analysis (LTEA) Assay for solute carrier (SLC22A1) using HepaRG (AID 2283524). A digest of the protocol:
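Human HepaRG cells were plated 48 h, switched to serum-free induction medium, then exposed in duplicate for 48 h to 8-point half-log series from 100 uM in 0.5% DMSO. SLC22A1 mRNA measured by qRT-PCR, normalized to ACTB/GAPDH/POLR2A, fitted bidirectionally versus DMSO.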

Read-out in assay [4]: Pyruvate Dehydrogenase Kinase 4 (PDK4), PDK4 (gene 5166)
The assay can be described thus: LTEA_HepaRG_PDK4: Life Technologies and Expression Analysis (LTEA) Assay for Pyruvate Dehydrogenase Kinase 4 (PDK4) using HepaRG (AID 2283525). A digest of the protocol: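 Differentiated human HepaRG cells, pre-cultured 48 h, were exposed in duplicate for 48 h in serum-free induction medium to eight half-log concentrations up to 100 uM in 0.5% DMSO. PDK4 mRNA was quantified by qRT-PCR, normalized to ACTB, GAPDH and POLR2A, bidirectional fitting versus DMSO.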

Read-out in assay [5]: NAD(P)H dehydrogenase [quinone] 1 (NQO1), NQO1 (gene 1728)
The assay can be described thus: LTEA_HepaRG_NQO1: Life Technologies and Expression Analysis (LTEA) Assay for NAD(P)H dehydrogenase [quinone] 1 (NQO1) using HepaRG (AID 2283526). The essentials:
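Differentiated HepaRG cells, plated 48 h and then switched to serum-free induction medium, were exposed in duplicate for 48 h to 8-point half-log concentrations up to 100 uM in 0.5% DMSO. mRNA measured by qRT-PCR, normalized to ACTB, GAPDH, POLR2A; bidirectional fit versus DMSO.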

Read-out in assay [6]: Nuclear factor erythroid 2-related factor 2 (Homo sapiens) (UniProt Q16236)
Description: LTEA_HepaRG_NFE2L2: Life Technologies and Expression Analysis (LTEA) Assay for Nuclear factor erythroid 2-related factor 2 (NFE2L2) Transcription Factor using HepaRG (AID 2283527).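 As to outcome: TaqMan qRT-PCR transcript level normalised to ACTB GAPDH and POLR2A housekeeping genes.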 A digest of the protocol:
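Differentiated human HepaRG cells in serum-free induction medium were exposed for 48 h to eight concentrations (top 100 uM, half-log dilutions, 0.5% DMSO), in duplicate. NFE2L2 mRNA was quantified by TaqMan qRT-PCR, normalized to ACTB, GAPDH and POLR2A, with bidirectional fitting versus DMSO.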

Read-out in assay [7]: succinate dehydrogenase complex iron sulfur subunit B (SDHB), SDHB (gene 6390)
Description: LTEA_HepaRG_SDHB: Life Technologies and Expression Analysis (LTEA) Assay for succinate dehydrogenase complex iron sulfur subunit B (SDHB) using HepaRG (AID 2283528). The essentials: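 Readout is SDHB transcript level by qRT-PCR, normalised to three housekeeping genes and fitted bidirectionally against 0.5% DMSO vehicle. Human HepaRG cells were treated for 48 h at up to 100 uM.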

Read-out in assay [8]: Signal transducer and activator of transcription 3 (Homo sapiens) (UniProt P40763)
Description: LTEA_HepaRG_STAT3: Life Technologies and Expression Analysis (LTEA) Assay for Signal transducer and activator of transcription (STAT3) using HepaRG (AID 2283529). A digest of the protocol: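 Differentiated human HepaRG cells in serum-free induction medium were exposed in duplicate for 48 h to eight half-log concentrations up to 100 uM in 0.5% DMSO. STAT3 mRNA was quantified by TaqMan qRT-PCR, normalized to ACTB, GAPDH and POLR2A, and fitted bidirectionally against DMSO.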

Read-out in assay [9]: solute carrier (SLCO1B1), SLCO1B1 (gene 10599)
The assay can be described thus: LTEA_HepaRG_SLCO1B1: Life Technologies and Expression Analysis (LTEA) Assay for solute carrier (SLCO1B1) using HepaRG (AID 2283530). The essentials: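 SLCO1B1 transcript read by qRT-PCR (Fluidigm arrays), normalized to three housekeeping genes, after 48 h chemical exposure of HepaRG cells; bidirectional concentration-response fitting versus 0.5% DMSO baseline. Eight-point half-log series, maximum 100 uM.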

Read-out in assay [10]: sulfotransferase 2A1 (SULT2A1), SULT2A1 (gene 6822)
The assay can be described thus: LTEA_HepaRG_SULT2A1: Life Technologies and Expression Analysis (LTEA) Assay for sulfotransferase 2A1 (SULT2A1) using HepaRG (AID 2283531). The essentials:
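HepaRG, 48 h chemical exposure, 8-pt half-log curve from 100 uM in 0.5% DMSO, duplicates. Readout: TaqMan qRT-PCR of SULT2A1 mRNA, housekeeping-normalized. Bidirectional fit vs DMSO baseline.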

Read-out in assay [11]: Transforming Growth Factor (TGFB1), TGFB1 (gene 7040)
The assay can be described thus: LTEA_HepaRG_TGFB1: Life Technologies and Expression Analysis (LTEA) Assay for Transforming Growth Factor (TGFB1) Transporter using HepaRG (AID 2283533). The essentials: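 qRT-PCR readout of TGFB1 transcript in HepaRG lysates, normalized to three housekeeping genes; gain or loss of signal fitted relative to 0.5% DMSO vehicle. Exposure: 48 h, 8-point curve from 100 uM, duplicate wells.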

Read-out in a further assay: TIMP1, TIMP1 (gene 7076)
Description: LTEA_HepaRG_TIMP1: Life Technologies and Expression Analysis (LTEA) Assay for TIMP1 using HepaRG (AID 2283534). A digest of the protocol:
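HepaRG, 48 h exposure, 8-pt half-log series from 100 uM in 0.5% DMSO, duplicates; TIMP1 transcript by Fluidigm qRT-PCR, housekeeping-normalized; bidirectional curve fit vs DMSO baseline.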

Read-out in assay [12]: Tumor necrosis factor receptor 1 (TNFRSF1A), TNFRSF1A (gene 7132)
The assay can be described thus: LTEA_HepaRG_TNFRSF1A: Life Technologies and Expression Analysis (LTEA) Assay for Tumor necrosis factor receptor 1 (TNFRSF1A) using HepaRG (AID 2283535). A digest of the protocol:
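HepaRG, 48 h plating then 48 h chemical exposure, serum-free induction media; 8-pt CRC from 100 uM, half-log, 0.5% DMSO vehicle, duplicates. Readout: TaqMan qRT-PCR (Fluidigm), housekeeping-gene normalized; bidirectional fit vs DMSO.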

Read-out in assay [13]: Thyroid Hormone Responsive (THRSP), THRSP (gene 7069)
Description: LTEA_HepaRG_THRSP: Life Technologies and Expression Analysis (LTEA) Assay for Thyroid Hormone Responsive (THRSP) using HepaRG (AID 2283536). A digest of the protocol:
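Differentiated human HepaRG cells were exposed in duplicate for 48 h in serum-free induction medium to eight concentrations (top 100 uM, half-log steps, 0.5% DMSO). Expression was quantified by TaqMan qRT-PCR, normalized to ACTB, GAPDH and POLR2A, with bidirectional fitting against DMSO.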

Read-out in assay [14]: UDP glucuronosyltransferase (UGT1A1), UGT1A1 (gene 54658)
The assay can be described thus: LTEA_HepaRG_UGT1A1: Life Technologies and Expression Analysis (LTEA) Assay for UDP glucuronosyltransferase (UGT1A1) using HepaRG (AID 2283538). The essentials:
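Differentiated human HepaRG cells in serum-free induction medium were exposed in duplicate for 48 h to eight half-log concentrations up to 100 uM in 0.5% DMSO. UGT1A1 mRNA was quantified by TaqMan qRT-PCR, normalized to ACTB, GAPDH and POLR2A, and fitted bidirectionally against DMSO.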

Read-out in assay [15]: UDP glucuronosyltransferase (UGT1A6), UGT1A6 (gene 54578)
Description: LTEA_HepaRG_UGT1A6: Life Technologies and Expression Analysis (LTEA) Assay for UDP glucuronosyltransferase (UGT1A6) using HepaRG (AID 2283539). The essentials:
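qRT-PCR readout of UGT1A6 mRNA (normalized to ACTB/GAPDH/POLR2A) in differentiated HepaRG cells after 48 h chemical exposure; 8 concentrations, top 100 uM, half-log steps, 0.5% DMSO. Bidirectional curve fit relative to DMSO baseline.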

Read-out in assay [16]: X-box binding protein 1 (XBP1), XBP1 (gene 7494)
The assay can be described thus: LTEA_HepaRG_XBP1: Life Technologies and Expression Analysis (LTEA) Assay for X-box binding protein 1 (XBP1) using HepaRG (AID 2283540). The essentials: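 HepaRG, 48 h exposure, 8-pt half-log CRC top 100 uM, 0.5% DMSO vehicle, duplicates. Readout: TaqMan qRT-PCR of XBP1 mRNA, housekeeping-normalised (ACTB/GAPDH/POLR2A); bidirectional fit vs DMSO baseline.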

Read-out in assay [17]: Transforming Growth Factor (TGFA), TGFA (gene 7039)
Description: LTEA_HepaRG_TGFA: Life Technologies and Expression Analysis (LTEA) Assay for Transforming Growth Factor (TGFA) using HepaRG (AID 2283532). A digest of the protocol: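 Differentiated human HepaRG cells, plated 48 h then switched to serum-free induction medium, were exposed in duplicate for 48 h to 8-point half-log series from 100 uM in 0.5% DMSO. TGFA mRNA measured by qRT-PCR, normalized to ACTB/GAPDH/POLR2A, bidirectional fit versus DMSO.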

Read-out in assay [18]: Cellular tumor antigen p53 (Homo sapiens) (UniProt P04637)
The assay can be described thus: LTEA_HepaRG_TP53: Life Technologies and Expression Analysis (LTEA) Assay for Tumor Protein P53 (TP53) using HepaRG (AID 2283537). The essentials: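 Read-out is TP53 transcript level by microfluidic qRT-PCR, normalised to three housekeeping genes and fitted bidirectionally against DMSO. Human HepaRG cells received compounds for 48 h, highest concentration 100 uM.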

Nuclear factor erythroid 2-related factor 2 (Homo sapiens), sequence (Q16236 whole entry, looked up): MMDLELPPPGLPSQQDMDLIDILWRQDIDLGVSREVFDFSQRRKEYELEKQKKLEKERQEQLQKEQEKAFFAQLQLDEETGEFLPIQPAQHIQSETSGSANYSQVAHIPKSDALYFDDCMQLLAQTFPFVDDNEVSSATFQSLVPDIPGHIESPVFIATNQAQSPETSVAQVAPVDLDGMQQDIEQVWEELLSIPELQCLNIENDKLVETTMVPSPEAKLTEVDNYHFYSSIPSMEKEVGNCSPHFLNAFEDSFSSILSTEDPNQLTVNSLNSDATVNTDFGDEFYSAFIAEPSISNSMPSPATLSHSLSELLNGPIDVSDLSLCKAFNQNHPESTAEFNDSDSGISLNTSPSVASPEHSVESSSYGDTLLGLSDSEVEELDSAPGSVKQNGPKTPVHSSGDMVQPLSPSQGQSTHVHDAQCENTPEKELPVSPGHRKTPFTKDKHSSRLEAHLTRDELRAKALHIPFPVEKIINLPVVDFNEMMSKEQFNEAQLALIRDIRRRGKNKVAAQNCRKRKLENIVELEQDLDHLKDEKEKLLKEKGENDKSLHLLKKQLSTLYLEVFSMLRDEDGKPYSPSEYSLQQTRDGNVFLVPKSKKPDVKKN
Signal transducer and activator of transcription 3 (Homo sapiens), sequence (P40763 whole entry, looked up): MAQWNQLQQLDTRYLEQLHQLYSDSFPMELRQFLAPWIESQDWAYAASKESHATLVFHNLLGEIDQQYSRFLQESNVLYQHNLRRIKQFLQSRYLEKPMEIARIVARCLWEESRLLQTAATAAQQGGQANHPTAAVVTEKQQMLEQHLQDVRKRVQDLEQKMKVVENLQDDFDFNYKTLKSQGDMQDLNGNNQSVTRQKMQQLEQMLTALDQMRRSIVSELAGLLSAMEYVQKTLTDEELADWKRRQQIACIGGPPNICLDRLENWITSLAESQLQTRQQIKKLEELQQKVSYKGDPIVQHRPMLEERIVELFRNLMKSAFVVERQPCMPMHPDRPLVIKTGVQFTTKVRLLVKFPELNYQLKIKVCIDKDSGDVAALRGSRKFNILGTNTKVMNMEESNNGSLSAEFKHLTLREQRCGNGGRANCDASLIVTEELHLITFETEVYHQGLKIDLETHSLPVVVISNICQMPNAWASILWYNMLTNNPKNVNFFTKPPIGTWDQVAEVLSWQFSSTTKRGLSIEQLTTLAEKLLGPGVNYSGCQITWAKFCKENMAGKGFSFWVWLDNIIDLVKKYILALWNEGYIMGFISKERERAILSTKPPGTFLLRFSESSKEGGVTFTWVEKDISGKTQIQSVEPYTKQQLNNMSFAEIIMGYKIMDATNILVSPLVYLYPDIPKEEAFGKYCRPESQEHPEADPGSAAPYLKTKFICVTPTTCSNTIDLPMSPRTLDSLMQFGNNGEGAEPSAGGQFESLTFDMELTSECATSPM
Nuclear factor NF-kappa-B p105 subunit (Homo sapiens), sequence (P19838 whole entry, looked up): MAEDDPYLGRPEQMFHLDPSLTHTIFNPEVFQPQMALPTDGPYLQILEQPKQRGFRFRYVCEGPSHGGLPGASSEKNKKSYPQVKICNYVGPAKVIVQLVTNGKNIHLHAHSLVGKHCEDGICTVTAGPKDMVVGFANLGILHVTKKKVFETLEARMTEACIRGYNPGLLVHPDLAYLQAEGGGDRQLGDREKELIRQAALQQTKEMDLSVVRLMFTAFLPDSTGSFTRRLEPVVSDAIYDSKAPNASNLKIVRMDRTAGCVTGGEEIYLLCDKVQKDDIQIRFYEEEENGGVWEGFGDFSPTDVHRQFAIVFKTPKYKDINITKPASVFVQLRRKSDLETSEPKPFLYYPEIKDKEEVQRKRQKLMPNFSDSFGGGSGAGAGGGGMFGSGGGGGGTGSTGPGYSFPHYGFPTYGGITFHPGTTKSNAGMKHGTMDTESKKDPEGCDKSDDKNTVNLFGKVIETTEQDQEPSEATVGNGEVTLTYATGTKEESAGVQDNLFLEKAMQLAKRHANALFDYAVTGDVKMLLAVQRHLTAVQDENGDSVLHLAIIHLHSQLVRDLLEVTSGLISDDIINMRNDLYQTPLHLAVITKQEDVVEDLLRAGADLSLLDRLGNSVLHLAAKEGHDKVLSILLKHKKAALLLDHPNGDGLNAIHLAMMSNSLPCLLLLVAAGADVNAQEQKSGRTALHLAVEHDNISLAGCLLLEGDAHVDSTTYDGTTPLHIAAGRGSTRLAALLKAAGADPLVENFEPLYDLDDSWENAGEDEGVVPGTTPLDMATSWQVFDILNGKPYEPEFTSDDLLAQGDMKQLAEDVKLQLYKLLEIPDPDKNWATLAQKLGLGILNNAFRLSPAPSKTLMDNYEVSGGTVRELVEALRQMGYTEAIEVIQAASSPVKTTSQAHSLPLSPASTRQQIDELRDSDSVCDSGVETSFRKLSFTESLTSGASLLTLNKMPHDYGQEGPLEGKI
Cellular tumor antigen p53 (Homo sapiens), sequence (P04637 whole entry, looked up): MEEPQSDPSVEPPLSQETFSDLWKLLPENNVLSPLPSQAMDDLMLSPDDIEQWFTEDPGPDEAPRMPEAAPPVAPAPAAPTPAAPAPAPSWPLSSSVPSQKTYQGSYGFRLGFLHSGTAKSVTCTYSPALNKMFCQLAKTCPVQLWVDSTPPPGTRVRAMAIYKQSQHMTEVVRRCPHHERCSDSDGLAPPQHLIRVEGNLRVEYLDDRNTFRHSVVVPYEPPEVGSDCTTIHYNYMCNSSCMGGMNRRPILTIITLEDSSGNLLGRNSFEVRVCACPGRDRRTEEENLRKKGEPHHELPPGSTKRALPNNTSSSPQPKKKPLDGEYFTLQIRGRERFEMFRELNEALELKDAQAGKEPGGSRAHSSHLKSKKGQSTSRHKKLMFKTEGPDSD

In general, AC50 refers to the midpoint of the concentration-response curve, whichever way the signal moves. As for `CC(C)(C)CC(C)(C)c1ccc(O)c(-n2nc3ccccc3n2)c1`, the call in [1], in assay [2], in assay [4], in assay [5], in [6] and in assay [7] was inactive. In addition, the outcome was “inactive” in assay [8]; “inactive” in assay [9]; “inactive” in [10]; “inactive” in assay [11]; “inactive” in the assay with TIMP1, TIMP1 (gene 7076); “inactive” in [12]. Besides, the outcome in assay [15] and in [16] was inactive. Also, the half-maximal activity concentration (AC50) is 74.5 µM (active) in assay [3], 77.9 µM (active) in assay [13] and 17.4 µM (active) in assay [14].
As to `CCCCC(CC)COC(=O)CCCCC(=O)OCc1ccccc1` (stereo not drawn), the molecule was called inactive in assay [2], in [3], in assay [4], in assay [5], in [6] and in [7]. The outcome in assay [8] is “inactive”; in assay [9], “inactive”; in [10], “inactive”; in assay [17], “inactive”; in assay [11] it was “inactive”; in the assay with TIMP1, TIMP1 (gene 7076), “inactive”. Moreover, the call in [12], in assay [13], in assay [18], in assay [14], in assay [15] and in assay [16] was inactive.
For the molecule `CN(C)C=O`, the call in assay [1], in assay [2], in [3], in assay [4], in [5] and in assay [6] was inactive. Besides, the outcome in [7] was “inactive”; in [8], “inactive”; in assay [9], “inactive”; in assay [10] it was “inactive”; in assay [11], “inactive”; in the assay with TIMP1, TIMP1 (gene 7076), “inactive”. In addition, the molecule was called inactive in [12], in [13], in [14], in assay [15] and in assay [16].
As for `NC(=O)N1C(=O)C(C(=O)c2cc(Cl)cs2)c2cc(F)c(Cl)cc21` (stereo not drawn), the AC50 in assay [2] is 50 µM (active); in [3], 16.1 µM (active); in assay [4], 27.8 µM (active); in assay [5], 13.3 µM (active); in [6], 31.8 µM (active); in assay [7], 26.2 µM (active). Also, the AC50 in [9] is 19.3 µM (active); in assay [10], 34.2 µM (active); in the assay with TIMP1, TIMP1 (gene 7076), 85.2 µM (active); in assay [12], 40.2 µM (active); in assay [13] it was 17.7 µM (active); in assay [14], 38.7 µM (active). For the same molecule, the AC50 in assay [15] is 57 µM (active); in assay [16] it was 12.9 µM (active). Moreover, the outcome in [8] and in [11] was inactive.
